Assay results from PubChem BioAssay.
Values without a mark were called inactive. The source made the active and inactive calls.

test: fission yeast growth modulation, primary screen, strain 972, OD600, 24 h, no modulator (AID 1090);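 also: basal condition with compound alone and no growth modifier present; test concentration not given here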; settings: S. pombe 972 growth, higher = more signal, called active from +8 up or from −8 down

Question: For `CC(=O)NCCCC[C@@H]1NC(=O)[C@@H]2C[C@H](C(=O)NCCCC[N+](C)(C)C)[C@H](c3cccc(OCCO)c3)N2C1=O`, which z-score is on record?
Answer: 0.338

Question: Which z-score does the source give for `[N-]=[N+]=Nc1ccccc1[C@@H]1OC(c2ccc(OCCCO)cc2)=N[C@]1(CCS(=O)(=O)c1ccccc1)C(=O)NCc1ccccc1` here?
Answer: -0.111

Question: For `CN(C)CCCC[C@@H]1NC(=O)[C@H]2C[C@@H](C(=O)NCCCCCCNC(=O)CS)[C@@H](c3ccc(O)cc3)N2C1=O`, which z-score is on record?
Answer: -0.225

Question: Which z-score does the source give for `COC(=O)[C@@]1(Cc2ccc(OC)cc2)[C@H]2c3cc(C(=O)N4CCCC4)n(Cc4ccc(C)o4)c3C[C@H]2CN1C(=O)c1ccccc1` here?
Answer: -15.7 (active)

Question: With `O=C1N(Cc2ccccc2)c2ccccc2[C@H]2OC(c3ccc(OCCCO)cc3)=N[C@@]12CCS(=O)(=O)c1ccccc1` as the compound, how does the z-score read?
Answer: 0.485

Question: With `COCCCNC(=O)[C@]1(Cc2ccccc2)N=C(c2ccc(OCCCO)cc2)O[C@@H]1c1ccccc1N=[N+]=[N-]` as the compound, how does the z-score read?
Answer: -0.357

Question: For `CCCCC(=C=CC[C@H](O)c1cccc(OCCO)c1)C[C@H](O)COCc1ccccc1`, which z-score is on record?
Answer: -0.586

Question: With `COC(=O)c1ccc(OC)c(/C=C\CC(CCc2ccccc2)OC(=O)c2ccncc2)c1` (stereo not given) as the compound, how does the z-score read?
Answer: -1.34

Question: Which z-score does the source give for `COc1ccc([Si](C)(C)[C@H]2[C@H](CC(=O)N3CCC[C@H]3CO)O[C@@]3(C(=O)N(Cc4ccc(N5C(=O)c6cccc7cccc5c67)cc4)c4ccccc43)[C@@H]2C)cc1` here?
Answer: 0.363

Question: For `COc1cc(NN2C(C(O)c3ccc(I)cc3)C=CC3C(=O)N(C)C(=O)C32)cc(OC)c1OC` (stereo not given), which z-score is on record?
Answer: 0.605
